D3 antag – antagonists of human D3 dopamine receptor; P35462; D3R cells, DiscoveRx beta-arrestin luminescence, antagonist mode; active compounds read low; max response, negative = inhibition, %; 360,000 tested, 2.5% active; in the data active means max response below about -50%; inconclusive means no clear call, values can overlap the other calls; further: on the % scale 0 is the no-effect control and ±100 the full control effect
Target sequence (P35462 whole entry, looked up): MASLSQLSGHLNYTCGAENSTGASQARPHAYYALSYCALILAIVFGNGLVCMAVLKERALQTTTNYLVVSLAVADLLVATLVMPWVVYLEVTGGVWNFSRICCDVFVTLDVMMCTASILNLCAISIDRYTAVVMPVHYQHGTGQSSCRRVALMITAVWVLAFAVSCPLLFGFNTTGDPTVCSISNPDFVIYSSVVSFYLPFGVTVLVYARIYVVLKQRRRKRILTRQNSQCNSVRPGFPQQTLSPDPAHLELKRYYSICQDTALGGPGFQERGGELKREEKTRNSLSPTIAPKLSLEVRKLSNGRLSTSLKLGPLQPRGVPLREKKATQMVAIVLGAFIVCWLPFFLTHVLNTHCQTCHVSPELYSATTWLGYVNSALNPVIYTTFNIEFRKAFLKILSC
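Cells plated overnight at 1500 cells/well, then exposed to library compounds with dopamine controls for 90 minutes at 37 degrees C. DiscoveRx reagent added for 30–60 minutes at room temperature; luminescence read, quantitative HTS format.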
PI4K2A inh – inhibitors of human PI4K2A; 420,000 tested, 0.13% active; activity change, negative = inhibition, % at 76.9 µM; purified PI4K2A, ADP-Glo luminescence, 1 h; active compounds read low; in the data active means activity change below about -50%; inconclusive means mostly about -30% to -49%;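 further: -100% = wells without enzyme as full effect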
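PI4K2A activity was measured by ADP-Glo luminescence: enzyme (4 ug/mL stock) and phosphatidylinositol (1.2 mM stock) in Tris pH 7.5/MgCl2/EGTA/Triton X-100 buffer were reacted with ATP (300 microM stock) for one hour at ambient temperature.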
D3 ag – D3 dopamine receptor (human) agonism | P35462 | 410,000 tested, 0.58% active | D3R DiscoveRx beta-arrestin cells, luminescence, 90 min | max activation, %; in the data active means max activation above about 30%; further: 0% is about no effect
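Agonist-mode cell screen: cells plated at 1500/well and incubated overnight at 37 °C, then exposed to library compounds for 90 min at 37 °C. Detection reagent was added for 30–60 min at room temperature, and luminescence was read.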
PI5P4K alpha inh – blocks human PI5P4K alpha kinase activity. max response, %. P48426. PI5P4Kalpha enzyme, ADP-Glo luminescence, 60 min; active compounds read low. AID 652105. 330,000 tested, 1.2% active; active means max response of -50% or lower; inconclusive means between -30% and -50%; inactive means -30% or higher; further: value at the top dose of about 77 µM; on the % scale 0 is the no-effect control and ±100 the full control effect
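Luminescence from ADP-Glo served as readout of PI5P4Kalpha activity in a qHTS format. Reaction: enzyme, substrate, compound, ATP at 5 microM final, 60 min at RT.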
LDHA block – LDHA (human) enzyme inhibition. P00338. purified LDHA, NADH/diaphorase-resazurin fluorescence; active compounds read low. activity change, % (values are at about 110 or 230 µM). 480,000 tested, 0.15% active; in the data active means activity change below about -30%; inconclusive means mostly about -25% to -30%;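 further: plate controls were DMSO wells for no effect and wells without enzyme for full effect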
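Human LDH5 at 2 nM final in Tris HCl pH 7.4 with 0.06 mM NADH and 0.2 mM pyruvate, reacted 5 minutes at room temperature. Remaining NADH coupled via diaphorase/resazurin; resorufin fluorescence read at 0 and 20 minutes, normalized to enzyme-free and DMSO wells.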
Active calls of the source: *; ? = inconclusive; / = no result given. This is a sample that favours compounds with a hit; in the whole collection about 3.3% have one here.

SMILES	D3 antag	PI4K2A inh	D3 ag	PI5P4K alpha inh	LDHA block
O=C(C1CCCN(Cc2ccccc2F)C1)N1CCCCC1 (stereo not given)	-22	5	-29	8	-17
O=C(O)C(Cc1ccc(O)cc1)N1C(=O)c2c(Cl)c(Cl)c(Cl)c(Cl)c2C1=O (stereo not given)	-22	-8	-1	-1	-5
Cc1cccc2c1N(CCCOc1ccccc1)C(=O)C2=O	-50*	31	-10	7	2
CN(Cc1ccccc1)C(=O)Nc1cccc(CN2CCOC2=O)c1	/	/	/	/	0
C[C@H]1[C@H](c2ccccc2)C[C@@H](C(=O)O)C1(C)C	-17	-5	32*	4	-3
CCO/C(=C/c1sc2ccc(OC)cc2[n+]1CCCS(=O)(=O)[O-])CC	-73*	-8	-1	1	0
O=S(=O)(NC(c1ccccc1)c1cccs1)c1cccnc1 (stereo not given)	/	/	/	/	11
O=S(=O)(O)c1ccc(N=NNc2ccc(Br)cc2)cc1	5	-19	7	?	-10
COc1ccc(/C=N/O)cc1OC	/	/	/	/	-7
COC(=O)c1ccc(C)c(NC(=O)CSc2sc3c(O)cc(=O)[nH]c3c2C#N)c1	-6	-18	4	-64*	1
COc1cccc2c1[C@@H]1CN(CCCCn3c(=O)[nH]c4c(sc5ncc(-c6ccccc6)nc54)c3=O)C[C@@H]1CO2	-99*	1	-16	5	-3
Cc1cc(C)nc(SCC(C)Cn2c(Br)nc3c2c(=O)[nH]c(=O)n3C)n1 (stereo not given)	/	/	/	/	3
COc1ccc(CN2CCN(Cc3ccccc3F)CC2)c(OC)c1	-22	1	-40	-8	-23
O=C(/C=C/c1ccccc1)N1CCN(CC(O)COc2ccccc2)CC1 (stereo not given)	-71*	3	-10	1	-1
Clc1ccccc1OCc1nn[nH]n1	-13	-5	6	-2	-7
O=C(Nc1ccc(C(=O)NCCCN2CCN(c3ccccc3)CC2)cc1)C1=CSCCO1	-73*	-1	-7	0	-2
CCOC(=O)c1c(C)cc(O)cc1O	10	-4	38*	0	-6
CCCn1c(C)cc(C(=O)Cn2cnc3c2c(=O)n(C)c(=O)n3C)c1C	/	/	/	/	0
CN(C)S(=O)(=O)N(CC(=O)NC1CCCCCC1)c1ccccc1	/	/	/	/	-8
CN(Cc1ccco1)C(=O)c1cc2ccc(OC(F)(F)F)cc2[nH]1	/	/	/	/	8
O=C(OCc1ccc([N+](=O)[O-])cc1)c1c2c(nc3ccccc13)CCC2	/	/	/	/	6
O=C(Nc1ccccc1N1CCCCC1)C1CCN(C(=O)c2ccc(Cl)cc2)CC1	-59*	2	-7	2	2
CCCCNC(=S)N/N=C/c1ccc(C#N)cc1	?	-2	3	-73*	-15
N=C1/C(=C/c2coc3ccccc3c2=O)C(=O)N=C2SC(c3ccco3)=NN12	-12	-28	2	-78*	-8
Cc1ccn2c(Nc3ccccc3C)c(-c3ccccn3)nc2c1	-59*	-5	-20	6	2
SMILES	D3 antag	PI4K2A inh	D3 ag	PI5P4K alpha inh	LDHA block
O=c1[nH]c2ccc(Cl)cc2c(-c2ccccc2)c1CN1CCOCC1	-58*	-3	-18	/	-3
COc1cc(-c2nnc(-c3ccco3)o2)ccc1OCc1ccccc1	36	-2	30*	/	-1
CC(NC(=O)OCc1ccccc1)C(=O)NCC1CC1 (stereo not given)	/	/	/	/	-11
CCCCCCCC(=O)Nc1cc(C(=O)NCCC)ccc1N1CCC2(CC1)CC(c1ccccc1)=NO2	-119*	3	48*	0	2
COc1cc(C2c3c(-c4cc(Cl)c(C)cc4O)n[nH]c3C(=O)N2Cc2ccco2)ccc1O (stereo not given)	/	/	/	/	-7
O=C(O)CSc1ncnc2scc(-c3ccc(Br)cc3)c12	11	6	8	-66*	-7
Cc1ccc(-n2ncc3c(=O)n(-c4ccc(F)c(Cl)c4)c(C)nc32)cc1	/	/	/	/	-1
COc1ccccc1NC(=O)CC1SCCNC1=O (stereo not given)	/	/	/	/	1
Cc1ccc(NC(=O)CSc2nnc(OC(C)C)s2)c(Cl)c1	/	/	/	/	-8
O=C(C1=C[C@H](c2coc3ccccc3c2=O)C[C@H](OCc2ccc(CO)cc2)O1)N1CCN(Cc2ccc3c(c2)OCO3)CC1	-50*	-1	-50	0	-3
CC(C)(C)NC(=O)C(c1ccccc1)n1c(=O)c(-c2ccco2)nc2ccccc21 (stereo not given)	-18	-10	-10	-54*	-3
O=C1CC(c2ccccc2)CC(O)=C1C=Nc1ccccc1Cl (stereo not given)	-81*	2	-16	-11	-12
Cc1cccnc1C(NC(=O)C1CCN(CCCc2ccccc2)CC1)c1ccc(F)cc1 (stereo not given)	-70*	-1	-20	-7	-8
CCc1ccccc1N(C)C(=O)c1nn(-c2cccc(OC)c2)c(=O)c2ccccc12	/	/	/	/	0
O=C(CN1C(=O)c2ccccc2S1(=O)=O)NC1CCCC1	-52*	3	-3	/	-9
O=C(CCc1cccs1)NCC1CCCO1 (stereo not given)	/	/	/	/	-6
COc1ccc(NC(=O)C2CCN(C(=O)Nc3ccccc3)CC2)cc1S(=O)(=O)N(C)C	-67*	-4	-22	1	-9
CC(C)(C)[C@@H]1C=C(C(=O)N2CCOCC2)O[C@H](OCc2ccc(CO)cc2)C1	-24	5	-16	1	-4
CCCCn1c(SCC(=O)N2CCN(c3ccccc3)CC2)nc2ccsc2c1=O	0	10	35*	/	4
CCOC(=O)C1CCN(Cc2cccc(OC)c2)CC1	-23	1	-14	/	-21
O=[N+]([O-])c1ccc(C[n+]2cccc3ccccc32)cc1	6	-4	4	-1	2
O=S(=O)(NCCCn1ccc2ccccc21)c1cc(F)cc(F)c1	/	/	/	/	2
CCOc1c(OC(C)=O)ccc(/C=C2\N=C(SCC)SC2=O)c1[N+](=O)[O-]	-70*	-9	1	?	-5
CCOC(=O)COc1cc2c(C(=O)OCC)c(C)oc2cc1Br	-6	-8	35*	/	3
O=C1C(=O)N(C23CC4CC(CC(C4)C2)C3)C(=O)N1Cc1coc(-c2ccc(F)cc2)n1	/	/	/	/	-2
SMILES	D3 antag	PI4K2A inh	D3 ag	PI5P4K alpha inh	LDHA block
Cc1ccccc1C(=O)NC(NC(=O)c1ccccc1C)c1ccccc1F	/	/	/	/	-20
Cc1cccc2c(N=NC(=O)c3ccc(NS(=O)(=O)c4cccs4)cc3)c(O)[nH]c12	?	-3	-25	-77*	-4
CC(C)Oc1ccc(CN2CCC2(C)C(=O)Nc2cccc3cccnc23)cc1 (stereo not given)	-92*	0	-22	30	-3
Cc1ccc(NC(=O)C[n+]2cc(-c3ccc(C)cc3)n3c2CCC3)cc1	-66*	1	-29	3	-1
COc1cccc(OC)c1OCCNCC1COc2ccccc2O1 (stereo not given)	-94*	3	-84	-8	0
Cc1cccc(NC(=S)NCc2cccn2C)c1	-13	4	4	/	-1

Screening results (PubChem)
